Assay results from PubChem BioAssay AID1159580 (chemical genetic matrix, 2015).
The whole screen tested about 5,500 compounds, of which about 2,000 (36%) were called active. About 18% were inconclusive and are not listed. Cut-off read from the data, not from the text of the source: active = normalized growth mostly below about 0.91 (no sharp cut-off); inconclusive = no clear call, values can overlap the other calls; inactive = mostly above about 0.92. This is one part of the list.

Assay: chemical genetic growth profiling, strain panel (AID 1159580);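 note: tested at 20 µM; growth read once vehicle control cultures reached saturation at 30 °C; 1 = growth at the plate median or of vehicle wells; lower values mean less growth of the strain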
Conditions: S. cerevisiae deletion strains, growth OD

Measured: normalized growth

CC(C)[C@@]1(NC(=O)[C@@H]2C[C@@H]3c4cccc5[nH]cc(c45)C[C@H]3N(C)C2)O[C@@]2(O)[C@@H]3CCCN3C(=O)[C@H](Cc3ccccc3)N2C1=O
inactive: locus YAL013W, strain DEP1, active compounds read low 0.941 | locus YAL040C, strain CLN3, active compounds read low 0.972 | locus YCL061C, strain MRC1 (second series), active compounds read low 0.974 | locus YDR363W, strain ESC2, active compounds read low 0.945 | locus YER002W, strain NOP16, active compounds read low 0.981 | locus YGR078C, strain PAC10, active compounds read low 0.996 | locus YMR307W, strain GAS1, active compounds read low 0.985 | locus YNL175C, strain NOP13, active compounds read low 0.987 | locus YNL197C, strain WHI3, active compounds read low 1.02 | locus YNL224C, strain SQS1, active compounds read low 1 | locus YNL322C, strain KRE1, active compounds read low 0.924 | locus YOR083W, strain WHI5 (second series), active compounds read low 1 | locus YPL055C, strain LGE1, active compounds read low 0.91 | locus YPL241C, strain CIN2, active compounds read low 0.985
